HEK293 tox: HEK 293 cell cytotoxicity. HEK 293 viability, ATP luminescence (CellTiter-Glo), 48-72 h. Potency, µM (highest dose often 115 µM), inactives show top-dose activity change, negative = cytotoxicity, usual class: inhibitors. 6.6% of 94,000 active; also: % is scaled to controls: 0 for no effect and ±100 for the full control effect; nearly all actives have a fitted effect of over 60% in size
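Pintool-delivered compounds were incubated with HEK 293 cells (250 cells/well) at 37 degree Celsius for 48 or 72 hr. ATP-dependent luminescence (CellTiter-Glo) then reported remaining viable cells.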
GPT2 inhibitor: inhibitors of human GPT2 alanine aminotransferase | Potency, µM (series often up to 57.7 µM), inactives show at the highest dose activity change, negative = inhibition, most hits filed as inhibitors | AID 1671188 | Recombinant GPT2, coupled pyruvate oxidase/HRP Amplex Red fluorescence | Q8TD30 | 0.25% of 100,000 active; also: % is scaled to controls: 0 for no effect and ±100 for the full control effect; nearly all actives have a fitted effect of over 60% in size
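GPT2 10ng/uL, a-KG 250uM, L-Ala 2mM, HEPES pH7.5 + 0.0001% Tween; 30 min RT. Then Amplex mix (PO/HRP/ThPP), 30 min RT dark, fluorescence. AOA 50uM used as positive control.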
3T3 cytotox: NIH 3T3 cell cytotoxicity; 4.3% of 94,000 active; AID 1345082; Potency, µM (highest dose often 96.7 µM), for the others: at the highest dose activity change, negative = cytotoxicity, most hits filed as inhibitors; NIH 3T3 viability, CellTiter-Glo ATP luminescence, 48-72 h; also: % is scaled to controls: 0 for no effect and ±100 for the full control effect; nearly all actives have a fitted effect of over 55% in size
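NIH 3T3 cells at 400 cells/well received 23 nL of compound by pintool and were incubated 48 or 72 h at 37 °C. Viability was read as ATP-coupled CellTiter-Glo luminescence.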
NPR1 antag: human Npr1 receptor antagonism. P16066. HEK293 hNpr1 GloSensor cGMP, ANP-stimulated luminescence. AID 1347048. 1.6% of 76,000 active. Potency, µM (top dose mostly 46.3 µM), without a hit: at the top dose activity change, negative = inhibition, hits mostly inhibitors; calls by dose curve; also: % is scaled to controls: 0 for no effect and ±100 for the full control effect; nearly all actives have a fitted effect of over 60% in size
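HEK293 cells stably expressing human Npr1 and cGMP GloSensor pGS-40F, loaded 2 h with 2% GloSensor reagent, given compound 30 min at room temperature. Luminescence read before and 20 min after 0.1 nM hNppA.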
FLuc inh-1: Photinus pyralis luciferase inhibition. P08659. 2.5% of 76,000 active. Potency, µM (highest dose often 115 µM), most hits filed as inhibitors. purified P. pyralis luciferase, luminescence, biochemical. AID 1347043; also: % is scaled to controls: 0 for no effect and ±100 for the full control effect; nearly all actives have a fitted effect of over 65% in size
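Luminescence read by CCD imager after adding enzyme (10nM final) to wells holding compound, titrated in qHTS. Substrates 10uM each D-luciferin and ATP; buffer 50mM Tris acetate pH 7.5, 10mM Mg acetate, Tween-20, BSA.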
FLuc SDR no ATP: firefly luciferase binding stabilization, ATP absent; 7.8% of 1,300 active; Potency, µM (doses to about 32.7 µM), for the others: at the highest dose activation (signal gain), hits mostly activators; shares compounds with FLuc inh-1; Purified FLuc-C-HiBiT, Nano-Glo HiBiT luminescence, no ATP; also: nearly all actives have a fitted effect of over 55% in size
FLuc SDR ATP: binders stabilizing firefly luciferase, plus ATP; Potency, µM (titrated, usually from 32.7 µM), without a hit: at the top dose activation (gain of signal), most hits filed as activators; 8.7% of 1,300 active; shares compounds with FLuc inh-1; AID 1963319; purified FLuc-C-HiBiT + ATP, HiBiT complementation luminescence;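 also: signal reports ligand binding via conformational change of the enzyme rather than luciferase catalysis; % of control where 0% means no effect; nearly all actives have a fitted effect of over 55% in size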
FLuc inh-2: blocks firefly luciferase enzymatic activity. shares compounds with FLuc inh-1. purified FLuc-C-HiBiT enzyme, luciferin luminescence. Potency, µM (highest dose often 32.7 µM), inactives show at the highest dose activity change, negative = inhibition, usual class: inhibitors. 42% of 1,300 active. AID 1963320; also: % is scaled to controls: 0 for no effect and ±100 for the full control effect; nearly all actives have a fitted effect of over 70% in size
* = called active by the depositor; i = inactive; u = inconclusive; x = not tested or not shown; [ ] = another dose, or the depositor's remark. In the library only some 10% were active in any assay of this set; here they are far more common. Unless noted, calls follow the shape of the dose curve; as a rule, active = well fitted curve in the direction sought with a large enough effect; inconclusive = small, poorly fitted or top-dose-only effect, or another doubt; inactive = no such curve, though single readings can be large; an effect the other way counts as inactive or inconclusive. Potency is read from the fitted curve at half-maximal effect.

SMILES	HEK293 tox	GPT2 inhibitor	3T3 cytotox	NPR1 antag	FLuc inh-1	FLuc SDR no ATP	FLuc SDR ATP	FLuc inh-2
CC(C)C(=O)NC1CN(c2ccnc3ccnn23)C1	2.3%[172 µM]	1.4%[88.5 µM]	-22.6%[138 µM]	x	x	x	x	x
CN1CCN(C(=O)C[C@@H]2CCNC[C@@H]2Cc2cc(-c3ccccc3)on2)CC1	-29.5%[172 µM]	-10.8%[88.5 µM]	u	-13.4%[70.6 µM]	i	x	x	x
COc1ccc(-c2cc(N3CCCC(NC(=O)c4ccncc4)C3)n[nH]2)cc1 (centres undefined)	u	-16.8%	3.6%	-3.9%	12.6µM*	24.3%	16.7%	u
Cc1ccc2oc(-c3ccc(C)c(NC(=O)/C=C/c4ccc(Cl)cc4)c3)nc2c1	x	x	x	x	x	22.3%	15.4%	u
C[C@H](C(=O)N1CCCC1)C1CC[C@@]2(C)Cc3sc(-c4ccccc4)nc3[C@@H](C)[C@@H]2[C@H]1O (some centres undefined)	44.7µM*	1.6%	u	u	8.91µM*	3.13µM*	2.21µM*	1.97µM*
COc1ccc(C(=O)Nc2ccc3n(c2=O)C[C@H]2C[C@@H]3CN(C(=O)CCCC(=O)O)C2)cc1	3.1%	3.5%	0.5%	4.4%	12.6µM*	u	19.0%	u
O=C(CSc1nnc2ccccn12)Nc1cccc(-c2nc3ccccc3s2)c1	x	x	x	x	x	12.5%	9.2%	-6.8%
Cc1cc(Cn2cc3c4c(cccc42)[C@H](CC(C)C)N[C@H](C(=O)NCCN2CCOCC2)C3)no1	u	-19.7%	u	1.5%	i	x	x	x
Cc1ccc(NC(=O)N2CCC(CCNC(=O)c3ccc(F)cc3)CC2)cc1F	u	-13.2%	u	-27.5%	10µM*	21.1%	12.7%	u
COc1ccc(-c2noc([C@@H]3Cc4nc[nH]c4CN3Cc3ccccc3)n2)cc1	u	-24.4%[88.5 µM]	u	-2.4%[70.6 µM]	u	x	x	x
Cc1cccc(C)c1NC(=O)N1CCC(OC2CCN(Cc3ccccc3)CC2)CC1	u	i	-20.3%	2.0%	i	x	x	x
O=C(c1ccc2c(c1)OCO2)N1CCC(n2cc(-c3nc(-c4ccccc4)no3)nn2)CC1	u	i	u	u	u	x	x	x
COc1cccc(Nc2nc(-c3ccccc3)no2)c1	u	0.7%	44.7µM*	8.91µM*	0.794µM*	u	u	6.24µM*
Cc1ccc(C(=O)Nc2ccc(-c3nc4ccccc4s3)c(O)c2)c(C)c1	x	x	x	x	x	14.1%	9.4%	0.0%
c1ccc(-c2cn3c(n2)CO[C@@H](CNCc2cccs2)C3)cc1	u	i	-24.9%[138 µM]	-20.3%[70.6 µM]	5.62µM*	12.7%[49.3 µM]	7.5%[49.3 µM]	u
O=C(NCc1ccc(OC(F)(F)F)cc1)N1CCCC(Cn2cnc3cccnc32)C1 (centres undefined)	u	i	u	-6.2%	i	x	x	x
COc1ccccc1NC(=O)Cn1c(N2CCN(c3ccccc3)CC2)nc(C)cc1=O	u	-5.5%	u	-6.5%	i	x	x	x
CC(C)c1cnc(N2CCC(COc3ccc4c(cnn4CCC(=O)O)c3)CC2)nc1	u	3.6%[88.5 µM]	u	1.4%[70.6 µM]	14.1µM*	15.3%[49.3 µM]	9.0%[49.3 µM]	u
O=C(Nc1ccccc1)N1CC(Oc2cccc(-c3nc(-c4ccccc4)no3)c2)C1	u	i	u	-23.3%	u	x	x	x
CCc1cccc(Nc2nc(-c3ccc(OC)c(OC)c3)no2)c1	u	i	u	-13.6%	u	x	x	x
COc1ccc(C(=O)N2CCN(Cc3ccccc3-c3cccnc3)CC2)cc1	u	i	u	x	x	x	x	x
COC(=O)CCNC(=O)C1c2ccccc2C(=O)N(C2CCCCC2)C12CCCCC2 (centres undefined)	u	-1.2%	-21.2%	4.1%	i	x	x	x
CCC(CC)C(=O)Nc1cccc(-c2nc3ccccc3s2)c1	x	x	x	x	x	26.2%	7.3%	u
Cc1c(-c2ccccc2F)[nH]c2ccc(CNC(=O)CCc3cc(=O)[nH]o3)cc12	-4.2%	3.9%	u	-14.9%	2.82µM*	26.8%	17.5%	9.89µM*
CN(CCO)c1ccc(-c2nc(CCCc3ccccc3)no2)cn1	u	-9.7%	-29.0%	-0.3%	6.31µM*	15.1%	13.8%	u
SMILES	HEK293 tox	GPT2 inhibitor	3T3 cytotox	NPR1 antag	FLuc inh-1	FLuc SDR no ATP	FLuc SDR ATP	FLuc inh-2
COc1cccc(CNC(=O)N2c3ccccc3CC2c2noc(C3CCOCC3)n2)c1 (centres undefined)	-22.6%	i	-29.7%	-3.7%	5.01µM*	13.7%	14.4%	u
COc1ccc(C(=O)NCCC2CCN(C(=O)Nc3cc(F)cc(F)c3)CC2)cc1	u	3.9%	-29.8%	-25.9%	6.31µM*	u	14.8%	u
CN(CCCNC(=O)C1(CCO)CC12CCOCC2)C1CCCCC1 (centres undefined)	-11.0%	2.1%	-19.6%	x	x	x	x	x
CCN1C(=O)CCN(C(=O)c2ccnn2CC)CC12CCOCC2	2.7%	0.9%	-14.5%	x	x	x	x	x
COc1cccc(CC(=O)N2CCC3(CC2)OC(=O)N(Cc2ncccn2)C3(C)c2ccccc2)c1 (centres undefined)	i	i	u	0.0%	i	x	x	x
COc1ccc(-c2cc(N3CCCC(NC(=O)c4ccc(OC)c(OC)c4)C3)n[nH]2)cc1 (centres undefined)	u	u	u	-15.5%	3.16µM*	u	u	3.94µM*
CN(C1CCc2ccccc2C1)[S+](=O)([O-])c1cccs1 (centres undefined)	u	i	u	3.3%[70.6 µM]	i	12.0%[49.3 µM]	6.4%[49.3 µM]	-9.1%[49.3 µM]
Cc1c(-c2ccccc2F)[nH]c2ccc(CNC(=O)CC3CCC(=O)N3)cc12 (centres undefined)	35.5µM*	1.7%	-28.2%	0.6%	10µM*	u	13.0%	9.89µM*
Cc1ccc(NC(=O)N2CCC(CCNC(=O)C3CCC3)CC2)cc1F	-12.4%	0.6%	-23.7%	-22.5%	11.2µM*	u	u	u
CN1CCN(c2ccc(-c3cccc(NC(=O)C4CCCCC4)c3)nn2)CC1	u	i	u	-11.1%	14.1µM*	27.3%	18.4%	8.81µM*
C=CC(=O)Nc1cc(Nc2nccc(-c3cn(C)c4ccccc34)n2)c(OC)cc1N(C)CCN(C)C	x	i	x	x	x	x	x	x
CCOc1ncccc1C(=O)OCC(=O)Nc1ccc(-c2nc3ccc(C)cc3s2)cc1	x	x	x	x	x	21.9%[65.7 µM]	19.2%[65.7 µM]	u
COCCN1C(=O)c2ccccc2C(C(=O)Nc2nc3c(s2)CCC3)C12CCCC2 (centres undefined)	-5.0%	-7.0%	-13.2%	-10.4%	i	x	x	x
COc1ccc(C(=O)Nc2ccccc2-c2nc3ccccc3s2)c(OC)c1	x	x	x	x	x	12.2%	7.4%	-5.6%
